The source of these data is PubChem BioAssay (NCATS).

Test [1] can be described thus: Panc-1005 Cancer Cell Toxicity qHTS against the NCATS CANVASS Library (AID 1347349). Also: nearly all actives have a fitted effect of over 60% in size. Put shortly:
(§1)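 Following a 4 h pre-incubation of 1000 seeded cells, compounds were pinned in an 11-pnt dilution series and left for 72 h; viability then came from CellTiter-Glo.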

A short description of test [2]: UWB1.289-WTBRCA1 Cancer Cell Toxicity qHTS against the NCATS CANVASS Library (AID 1347354). Put shortly:
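Toxicity was measured as CellTiter-Glo luminescence after 72 h exposure to an 11-point compound series. Compound was added to 1000 cells/well 4 h after seeding.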

The test system of test [3] is Zika virus NS2B-NS3 protease (linked construct). Put plainly: Primary screen NINDS Rhodamine qHTS for Zika virus inhibitors (AID 1347160). Also: nearly all actives have a fitted effect of over 55% in size. In outline:
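Each compound, titrated, sat 15 min with 25 nM linked protease before 1.5 microM Rhodamine110 substrate went in. Fluorescence gain over the next 15 min, in pH 8.0 Tris with Tween 20, gave Hill-fitted curves.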

Test [4] is described as follows: UWB1.289 Cancer Cell Toxicity qHTS against the NCATS CANVASS Library (AID 1347347). Also: nearly all actives have a fitted effect of over 60% in size. In outline: as §1
The nature of test [5]: qHTS for Antimalaria activity screened against the NCATS CANVASS Library (AID 1347380). Also: nearly all actives have a fitted effect of over 40% in size. Put shortly: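 SYBR Green fluorescence at 485/535 nm was read 18 hr after lysis. This followed a 72 hr incubation at 37C in 5% O2, 5% CO2 of Dd2-infected erythrocytes (0.3% parasitemia, 2.5% final hematocrit) with compounds titrated over 11 concentrations.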
Test [6] is described as follows: OV-SAHO Cancer Cell Toxicity qHTS against the NCATS CANVASS Library (AID 1347348). Also: nearly all actives have a fitted effect of over 55% in size. Put shortly:
as §1

Records with an inconclusive call do not appear. Active and inactive are the calls of the source. Calls follow the shape of the dose curve; as a rule, active = well fitted curve in the direction sought with a large enough effect; inconclusive = small, poorly fitted or top-dose-only effect, or another doubt; inactive = no such curve, though single readings can be large; an effect the other way counts as inactive or inconclusive.
Potency is read from the fitted curve at half-maximal effect.

Turning to `CCC(=O)N[C@@H](C[C@H](C)C(Cl)(Cl)Cl)C(=O)N1C(=O)C=C(OC)[C@@H]1C[C@H](C)C(Cl)Cl`, the Potency entry in test [1] and in test [2] was “inactive” in each case.

Take `CC[C@@H]1CN2CCC3(Nc4cccc(OC)c4C3=O)[C@@H]2C[C@@H]1/C(=C\OC)C(=O)OC` (stereo partly specified): the Potency entry in test [3], in test [1] and in test [2] was “inactive” in each case.

Consider `CO[C@H]([C@@H](C)[C@H]1O[C@]1(C)C[C@H](C)/C=C/C=C(\C)[C@H]1O[C@@H](CC(=O)O)CC[C@@H]1C)[C@@H](C)O`, for which the Potency in test [4] was 0.0188 µM (active); in test [1], 0.0375 µM (active); in test [5], 0.0666 µM (active).

Take `O[C@H]1C=C[C@@]23CCN(Cc4cc5c(cc42)OCO5)[C@@H]3C1`: in test [4], the Potency is 11.8 µM (active). For the same compound, the Potency entry in test [6] and in test [1] was “inactive” throughout.

As for `CC[C@]12C=CCN3CC[C@]4(C(=C(C(=O)OC)C1)Nc1ccccc14)[C@@H]32`, the Potency entry in test [4], in test [6], in test [1] and in test [2] was “inactive” throughout. Moreover, the Potency in test [5] is 0.042 µM (active).

In the case of `C=C(C)[C@H]1C(=O)c2c3c(cc4c5c(n1c24)[C@@]1(C)[C@@H](CC[C@H]2[C@](C)(/C=C/C=C(\C)C(=O)O)[C@@H](O)CC[C@@]21C)C5)C1=CC(C)(C)OC(C)(C)[C@H]1[C@@H]3O`, the Potency in test [3] is 2.2 µM (active); in test [4] it was 11.8 µM (active); in test [6] it was 11.8 µM (active); in test [1], 8.41 µM (active); in test [2], 18.8 µM (active); in test [5], 7.47 µM (active).

Consider `C=CC(C)(C)[C@@]12C[C@H]3C(=O)N/C(=C\c4cnc[nH]4)C(=O)N3[C@@H]1Nc1ccccc12`, for which the Potency entry in test [4], in test [6], in test [1], in test [2] and in test [5] was “inactive” throughout.

Consider `CCCCC1CC[C@H]2CCCC(CCC)N12` (stereo partly specified), for which the Potency result in test [3], in test [6], in test [1], in test [2] and in test [5] was “inactive” each time.

In the case of `C[N+](C)(C)CCc1c[nH]c2ccccc12`, the Potency result in test [4], in test [6], in test [1] and in test [2] was “inactive” in each case.

Take `C=C[C@]12C=CCN3CC[C@@]4(c5ccccc5NC(=O)[C@@H]4C1)[C@@H]32`: the Potency result in test [4], in test [6], in test [1] and in test [2] was “inactive” throughout.

On to `CCCC[C@@H](C)/C=C1/CN2CCC[C@H]2[C@@](C)(O)[C@@H]1O`, for which the Potency result in test [6], in test [1], in test [2] and in test [5] was “inactive” each time.

For `CO[C@H]1C[C@H](O[C@H]2[C@@H](O)C[C@H](O[C@H]3CC[C@]4(C=O)[C@H]5CC[C@]6(C)C(C7=CC(=O)OC7)CC[C@]6(O)[C@@H]5CC[C@]4(O)C3)O[C@@H]2C)O[C@H](C)[C@H]1O[C@H]1C[C@@H](OC)[C@@H](O[C@@H]2O[C@H](CO)[C@@H](O)[C@H](O)[C@H]2O)[C@@H](C)O1` (stereo partly specified), the Potency in test [3] is 44 µM (active). The Potency result in test [6] is “inactive”.

For `CO[C@@]12c3c(C)cc(O)c4c(=O)occ(c34)C(=O)[C@@H]1[C@]13COC(=O)c4c(O)cc(C)c(c41)C(=O)[C@H]2[C@@H]3OC(C)=O`, the Potency in test [3] was 3.11 µM (active); in test [4] it was 5.94 µM (active); in test [5], 0.0075 µM (active). Further, the Potency result in test [6] and in test [1] was “inactive” throughout.

`C=CC(C)(C)[C@@]12C[C@H]3C(=O)N/C(=C/c4cnc[nH]4)C(=O)N3[C@@H]1Nc1ccccc12`: the Potency entry in test [4], in test [6], in test [1] and in test [2] was “inactive” in each case. Also, the Potency in test [5] was 0.298 µM (active).

Take `C[C@]12CC(O)C3[C@@H](CCC4C[C@@H](O)CC[C@@]43CO)[C@@]1(O)CC[C@@H]2C1=CC(=O)OC1` (stereo partly specified): the Potency in test [3] was 44 µM (active); in test [4], 13.3 µM (active). Also, in test [5], the Potency result was “inactive”.

Regarding `C/C=C1/CN2C3CC1C1=CCC(=O)N4c5ccccc5[C@@]3(C[C@@H]2C2=C[C@H]3C5CC6N(CC[C@@]67c6ccccc6N(C2=O)[C@@H]37)C/C5=C/C)[C@H]14` (stereo partly specified), the Potency was 31.1 µM (active) in test [3], 14.9 µM (active) in test [1] and 1.33 µM (active) in test [5].

As to `COC1C(O)C(C)OC(OC2C(Oc3cccc4c(O)c5c(=O)oc6ccc(C)c7c(=O)oc(c34)c5c67)OC(C)C(O)C2O)C1O` (stereo unspecified), in test [1], the Potency was 16.8 µM (active).

For the compound `C1=C2CCCN[C@H]2C2CC1[C@H]1CCCCN1C2` (stereo partly specified), the Potency entry in test [4], in test [6], in test [1], in test [2] and in test [5] was “inactive” throughout.

Take `CC[C@H]1CN2CCc3c([nH]c4cccc(OC)c34)[C@@H]2C[C@@H]1/C(=C\OC)C(=O)OC`: the Potency in test [3] was 24.7 µM (active). For the same compound, the Potency entry in test [2] and in test [5] was “inactive” throughout.
